Assay outcomes as filed in PubChem BioAssay.
An excerpt weighted towards active compounds, which were near 9.9% of everything screened.
KB-V1 MDR tox – kills drug-selected multidrug resistant KB-V1 cells; KB-V1 MDR cells viability, CellTiter-Glo, 72 h; Potency, µM (highest dose often 46.1 µM), most hits filed as cytotoxic; 3.4% of 400,000 active; AID 1347076; further: potency means the concentration at half of the fitted maximal effect; on the % scale 0 is the no-effect control and ±100 the full control effect; nearly all actives have a fitted effect of over 60% in size
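Drug-selected KB-V1 cells, grown in DMEM lacking phenol red with 10% FBS, receive compound titrations; after three days at 37 degrees C, surviving cell ATP is quantified by CellTiter-Glo luminescence and responses normalized and curve-fitted.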
KB-3-1 tox – kills parental KB-3-1 adenocarcinoma cells; KB-3-1 viability, CellTiter-Glo ATP luminescence, 72 h; Potency, µM (highest dose often 46.1 µM), most hits filed as cytotoxic; 1.4% of 400,000 active; AID 1347075; further: potency means the concentration at half of the fitted maximal effect; on the % scale 0 is the no-effect control and ±100 the full control effect; nearly all actives have a fitted effect of over 60% in size
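Cells are dispensed, compounds pinned in, plates held at 37 °C for 72 h, then CellTiter-Glo is added and luminescence read after 10 minutes. Cell line: parental KB-3-1 in phenol-red-free DMEM, 10% FBS.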
SW480 rereplic – induces DNA re-replication in SW480 colon adenocarcinoma cells | SW480 DNA re-replication, Hoechst DNA content imaging, 48 h | Potency, µM (titrated, usually from 46.1 µM), for the others: top-dose re-replication activation, most hits filed as activators | 1.8% of 340,000 active | AID 624297; further: potency means the concentration at half of the fitted maximal effect; % of control where 0% means no effect; nearly all actives have a fitted effect of over 55% in size
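SW480 cells exposed to compounds for 48 hr at 37 C, 5% CO2, then Hoechst-stained 40 min. Nuclear DNA content imaged by fluorescence scanning (405 nm excitation, 500-530 nm emission); re-replication scored as increased high-intensity nuclei.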
MCF10A rereplic – inducers of DNA re-replication in MCF 10A breast cells. MCF 10A DNA re-replication, Hoechst nuclear intensity, 48 h. Potency, µM (top dose mostly 46.1 µM), without a hit: at the highest dose activity, positive = re-replication, hits mostly activators. 2.9% of 350,000 active; further: potency means the concentration at half of the fitted maximal effect; % of control where 0% means no effect; nearly all actives have a fitted effect of over 50% in size
IL1B secr inh – blocks inflammasome-driven IL-1 beta release; THP-1 LPS/ATP IL-1B secretion, AlphaLISA, 16 h; stronger effect = lower value; activity change, % at 57.5 µM; 4.7% of 360,000 active; AID 743279; in the data active means activity change below about -50%; inconclusive means mostly about -30% to -49%; further: on the % scale 0 is the no-effect control and ±100 the full control effect
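Secreted IL-1B measured by AlphaLISA bead assay after 16 h compound exposure of THP-1 cells; compounds (final up to 57.5 uM) added 1 h before LPS (250 ng/mL) and ATP (1.25 mM) stimulation; lower signal means less secretion.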
* = called active by the depositor; i = inactive; ? = inconclusive; nt = no result shown; [ ] = another dose, or the depositor's remark. Unless noted, the call rests on the fitted dose curve; in most records, active means well fitted curve in the direction sought with a large enough effect; inconclusive means small, poorly fitted or top-dose-only effect, or another doubt; inactive means no such curve, though single readings can be large; an effect the other way counts as inactive or inconclusive.

SMILES	KB-V1 MDR tox	KB-3-1 tox	SW480 rereplic	MCF10A rereplic	IL1B secr inh
COc1ccc(C2=C(C)C(N3CCC(C(=O)NCc4ccco4)CC3)=NS2(=O)=O)cc1	i	i	nt	nt	nt
O=C(C=Cc1ccco1)c1ccc([N+](=O)[O-])cc1	i	i	-5%	7%	-25
CCN(CC)S(=O)(=O)c1cccc(C(=O)OCC(=O)c2ccc3c(c2)OCCO3)c1	13µM*	i	-17%	3%	32
c1ccc(-n2nnnc2-c2cccc3ccccc23)cc1	nt	nt	5.8µM*	23µM*	30
COc1ccc2c(c1)CC(NC(=O)Nc1ccc(NC(C)=O)cc1)CO2 (stereo not drawn)	i	i	nt	nt	nt
O=S(=O)(c1ccc(Cl)nc1)N(Cc1ccccc1)Cc1ccccc1	18µM*	i	-44%	?	-5
CCOC(=O)N(C)S(=O)(=O)c1ccccc1[N+](=O)[O-]	i	?	-2%	4%	-5
CCOc1ccc(-n2c(C)cc(/C=C3/C(=N)N4C(=NC3=O)SN=C4S(C)(=O)=O)c2C)cc1	i	i	13%	15µM*	-1
O=C(Nc1ccc(NC(=O)c2ccccc2)c2ccccc12)c1ccccc1	i	i	nt	nt	-8
CSc1ccc2c(c1)C(N1CCN(C)CC1)Cc1ccc(F)cc1S2 (stereo not drawn)	i	i	?	?	-56*
O=C(O)COc1nn(Cc2ccccc2)c2ccccc12	nt	nt	-3%	0%	nt
COc1ccc(CN(C(=S)Nc2ccccc2)C2CC(=O)N(c3ccc(Cl)cc3)C2=O)cc1 (stereo not drawn)	i	?	0%	?	-21
CCCCCCCCCCCCCC(=O)Nc1ccc(/C=C/c2ccnc3ccccc23)cc1	i	?	nt	nt	nt
Cc1ccc(S(=O)(=O)C(NC(=O)c2ccccc2)=C(Cl)Cl)cc1	?	?	?	6.5µM*	-117*
CCc1cccc(NC(=O)CCS(=O)(=O)c2ccc(Br)cc2)c1	i	i	?	?	23
CCOC(=O)CSC1=NC(=O)/C(=C\c2ccc(OC(C)=O)cc2)S1	?	?	?	2.6µM*	-62*
Cc1ccc(OCCSc2nc3ccccc3n2CC(=O)N2CCCCC2)c(C)c1	12µM*	?	nt	nt	nt
COc1ccccc1CNC(=O)CCn1nc(C)c2c(C)n(-c3ccccc3)nc2c1=O	i	i	nt	nt	nt
O=C(Nc1ccc(Cl)cc1)C(Cl)C(=O)c1ccccc1 (stereo not drawn)	i	i	?	?	?
Cc1nc(SC2CC(=O)N(c3cc(Cl)cc(Cl)c3)C2=O)nc2c1CCCC2 (stereo not drawn)	i	i	0%	22%	25
COC(=O)c1ccc(C(=O)OC)c(NC(=S)N2CCC(N3CCCCC3)CC2)c1	i	i	14%	-2%	-8
COc1ccc(-c2cc(-c3nc4ccccn4c3NCc3ccccc3)ccc2OC)cc1	?	i	16µM*	5.8µM*	-56*
Cc1ccc(C(=O)c2cc(C)sc2N)cc1	i	i	11%	-5%	-20
COc1ccc(-c2nc3ccc(Br)cn3c2Cc2ccccc2)cc1OC	i	?	nt	nt	-11
O=C(c1cccnc1)N1CCN(Cc2ccc3ccccc3c2)CC1	?	?	0%	18µM*	24
SMILES	KB-V1 MDR tox	KB-3-1 tox	SW480 rereplic	MCF10A rereplic	IL1B secr inh
CC(C)(C)c1ccc(C(=O)c2c[nH]c(C(=O)NCCCN3CCOCC3)c2)cc1	18µM*	i	8%	?	12
COC(=O)c1cccc(NC(=S)Nc2ccccc2Cl)c1	i	i	0%	3%	1
COc1cccc(CNC(=O)C2CCCN(S(C)(=O)=O)C2)c1 (stereo not drawn)	i	i	2%	21µM*	5
COc1ccc(CN2C(=O)c3cccnc3C2=O)cc1S(=O)(=O)N(C)c1ccc(C)cc1	i	i	-4%	-1%	0
CCN(CC)C(=O)c1sc(NC(=O)c2ccoc2C)c(C(=O)OC)c1C	i	i	5%	10%	?
CCN(c1ccccc1)S(=O)(=O)c1ccc(N2CCN(c3ccc(O)cc3)CC2)nc1	i	?	?	18µM*	?
Cc1cc2[nH]c(=O)c(=O)[nH]c2cc1S(=O)(=O)NCc1ccc(F)cc1	i	i	nt	nt	nt
COCc1cc(=O)[nH]c(/N=C(\N)Nc2cccc(Cl)c2)n1	i	?	?	7%	23
Cc1nc(N2CCCCC2C)c2c(C)c(C(=O)Nc3ccccc3C(F)(F)F)sc2n1 (stereo not drawn)	i	i	-8%	12%	-11
COc1ccc(NC(=O)CCN2C(=O)NC3(CCCC3)C2=O)cc1Cl	i	i	8%	4%	-7
Cc1ccc(N(C)S(=O)(=O)c2ccc(-c3cc(C)no3)s2)cc1	?	i	?	9.2µM*	4
CCn1cc(C(=O)NCC(OC)OC)c(=O)c2cc(S(=O)(=O)N3CCC(C)CC3)ccc21	i	13µM*	9%	?	-6
C=CCC(=O)N1CCCC(CNC(=O)c2ccc(-c3ccccc3)cc2)C1 (stereo not drawn)	i	i	12%	?	-64*
N#CC(=C1Nc2ccccc2N1)S(=O)(=O)c1ccccc1	i	i	?	19%	13
Cc1cccc(Sc2c([N+](=O)[O-])ncn2C)n1	i	i	-7%	3%	0
O=[N+]([O-])c1cc(C(F)(F)F)ccc1N1CCN(S(=O)(=O)c2ccc3c(c2)CCCC3)CC1	5.2µM*	?	-10%	-2%	-6
COc1ccc2[nH]c(CN3CCN(C(C)C)C(CCO)C3)c(C)c2c1 (stereo not drawn)	i	i	-55%	-4%	-2
Cc1ccc(C2=NN=C(NC(=O)C(F)(F)F)SC2)cc1	i	i	-5%	2%	-82*
C=CC[C@@H](CC(=O)NCCO)C(=O)N[C@H](COC(=O)[C@@H](CC=C)Cc1ccc(F)cc1)Cc1c[nH]c2ccccc12	i	i	-8%	8%	-11
Cc1cc(C)c(S(=O)(=O)/N=C2/C=C(Sc3ncn[nH]3)C(=O)c3ccccc32)cc1C	?	?	2.6µM*	2.3µM*	-88*
COC(=O)c1ccc(CNC(=O)c2ccc(COc3ccccc3)cc2)cc1	i	i	1%	5%	i
COc1ccc(OC)c(NC(=O)c2[nH]c(C)c(C(C)=O)c2C)c1	16µM*	i	-12%	24%	70
COc1ccc(N(CC(=O)Nc2ccccc2OC)S(=O)(=O)c2ccc(NC(C)=O)cc2)cc1	?	21µM*	18µM*	13µM*	26
COc1ccc(NC(C)=O)c([N+](=O)[O-])c1[N+](=O)[O-]	i	i	?	?	-69*
